Experimental data as given in PubChem BioAssay (Tox21).
Inconclusive results are not listed. Activity calls are given as the source filed them. Unless noted, the call rests on the fitted dose curve; in most records, active means well fitted curve in the direction sought with a large enough effect in the repeat runs; inconclusive means weak or mixed curves; inactive means no such curve, though single readings can be large; an effect the other way counts as inactive or inconclusive.

How the values were obtained:
[1] = molecular target: Thyrotropin-releasing hormone receptor (Homo sapiens) (UniProt P34981); experiment: qHTS assay to identify small molecule agonists of the thyrotropin-releasing hormone receptor (TRHR) signaling pathway (AID 1346891; calls by dose curve;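 further: HEK293 cells expressing TRHR with calcium dye readout; series mostly up to about 58 µM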)
Thyrotropin-releasing hormone receptor (Homo sapiens), sequence (P34981 whole entry, looked up): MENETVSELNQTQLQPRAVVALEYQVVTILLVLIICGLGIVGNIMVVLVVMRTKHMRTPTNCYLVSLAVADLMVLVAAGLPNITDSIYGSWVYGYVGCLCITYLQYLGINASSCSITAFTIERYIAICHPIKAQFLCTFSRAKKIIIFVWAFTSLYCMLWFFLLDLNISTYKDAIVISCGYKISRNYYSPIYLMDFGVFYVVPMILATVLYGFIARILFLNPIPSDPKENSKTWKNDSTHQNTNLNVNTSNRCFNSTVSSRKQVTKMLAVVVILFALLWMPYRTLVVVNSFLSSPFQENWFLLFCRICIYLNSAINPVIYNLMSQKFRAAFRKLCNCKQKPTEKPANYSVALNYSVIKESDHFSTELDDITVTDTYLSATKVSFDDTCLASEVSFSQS
In short: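 Kinetic fluorescence (3 min, 1 s intervals) reported intracellular calcium after compound transfer onto TRHR-Hek293 cells pre-loaded with dye for 2 h at 37 °C.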

[2] = Human pregnane X receptor (PXR) small molecule agonists, qHTS cell viability counter screen (AID 1346977); further: nearly all actives have a fitted effect of over 50% in size
In short: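 HepG2 cells stably carrying the PXR-Luc reporter are cultured with 5% charcoal-stripped FBS and treated with compounds for 24hr. CellTiter-Fluor is added at 23hr and fluorescence is read after 1hr.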

[3] = Caspase-3/7 induction in HepG2 cells by small molecules, qHTS assay (AID 1346978); further: nearly all actives have a fitted effect of over 15% in size
In short: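 Wild-type HepG2 cells (2,000/well) were settled 5 h at 37 C, 5% CO2, then exposed to compounds in DMSO for 17 h. Caspase-3/7 activity was read by luminescence 30 min after adding Caspase-Glo 3/7 reagent at room temperature.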

[4] = Caspase-3/7 induction in CHO-K1 cells by small molecules, qHTS cell viability counter screen (AID 1346979); further: nearly all actives have a fitted effect of over 35% in size
In short: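 Seeding: 1,500 CHO-K1 cells/well. Rest: 5hr, 37C. Treatment: compounds in DMSO, 16hr. Read: CellTiter-Fluor, 1hr, fluorescence.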

[5] = Caspase-3/7 induction in CHO-K1 cells by small molecules, qHTS assay (AID 1346980); further: nearly all actives have a fitted effect of over 15% in size
In short: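 Wild-type cells were seeded at 1,500 per well and settled 5 hr at 37 C, 5% CO2, then exposed to DMSO-dissolved compounds for 17 hr. Caspase-Glo 3/7 reagent was added, and luminescence was read after 30min at room temperature.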

[6] = Caspase-3/7 induction in HepG2 cells by small molecules, qHTS cell viability counter screen (AID 1346981); further: series mostly up to about 92 µM; nearly all actives have a fitted effect of over 30% in size
In short: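 Steps: seed 2,000 HepG2 cells per well; incubate 5 hr at 37 C; pin-add compounds in DMSO; incubate 16 hr; add CellTiter-Fluor; after 1 hr at 37 C and 5% CO2, read fluorescence.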

[7] = molecular target: Nuclear receptor subfamily 1 group I member 2 (Homo sapiens) (UniProt O75469); experiment: Human pregnane X receptor (PXR) small molecule agonists, qHTS assay (AID 1346982); further: nearly all actives have a fitted effect of over 35% in size
Nuclear receptor subfamily 1 group I member 2 (Homo sapiens), sequence (O75469 whole entry, looked up): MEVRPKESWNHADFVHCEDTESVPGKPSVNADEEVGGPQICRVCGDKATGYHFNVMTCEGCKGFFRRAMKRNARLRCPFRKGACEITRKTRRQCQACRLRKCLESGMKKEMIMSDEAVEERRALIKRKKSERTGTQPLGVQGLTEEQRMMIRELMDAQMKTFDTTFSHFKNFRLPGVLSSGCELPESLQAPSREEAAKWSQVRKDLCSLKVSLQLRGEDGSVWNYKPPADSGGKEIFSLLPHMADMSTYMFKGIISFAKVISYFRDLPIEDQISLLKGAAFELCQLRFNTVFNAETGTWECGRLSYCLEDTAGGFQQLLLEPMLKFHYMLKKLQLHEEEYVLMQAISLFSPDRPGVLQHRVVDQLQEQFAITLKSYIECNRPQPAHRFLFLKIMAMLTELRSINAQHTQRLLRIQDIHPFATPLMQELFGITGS
In short: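 Agonist mode qHTS: PXR-Luc HepG2 cells plated 5 hr before DMSO-dissolved compounds were pinned in, cultured 24 hr at 37 C, 5% CO2; ONE-Glo luminescence readout.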

[8] = molecular target: Cytochrome P450 2D6 (Homo sapiens) (UniProt P10635); experiment: Cytochrome P450 Family 2 Subfamily D Member 6 (CYP2D6) small molecule antagonists: luciferase reporter qHTS assay (AID 1671196); further: nearly all actives have a fitted effect of over 50% in size; further: potency means the concentration at half of the fitted maximal effect
Cytochrome P450 2D6 (Homo sapiens), sequence (P10635 whole entry, looked up): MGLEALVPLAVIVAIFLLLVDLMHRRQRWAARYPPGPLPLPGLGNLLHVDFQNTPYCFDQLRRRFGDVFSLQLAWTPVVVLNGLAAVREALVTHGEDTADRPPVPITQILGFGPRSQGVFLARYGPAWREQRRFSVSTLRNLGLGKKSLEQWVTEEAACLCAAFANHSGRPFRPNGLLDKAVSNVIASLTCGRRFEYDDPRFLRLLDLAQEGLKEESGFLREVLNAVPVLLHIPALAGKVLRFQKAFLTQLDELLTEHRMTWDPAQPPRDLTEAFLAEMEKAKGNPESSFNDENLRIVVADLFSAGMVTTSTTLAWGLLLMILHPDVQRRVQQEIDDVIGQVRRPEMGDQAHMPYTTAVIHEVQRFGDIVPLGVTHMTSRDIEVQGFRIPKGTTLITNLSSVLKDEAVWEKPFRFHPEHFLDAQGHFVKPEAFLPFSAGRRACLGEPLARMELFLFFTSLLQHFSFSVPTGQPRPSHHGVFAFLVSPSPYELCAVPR
In short: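 P450-Glo format: CYP2D6 converts a proluciferin substrate to luciferin in an NADPH-driven reaction lasting 1 h at room temperature. Light output, proportional to CYP2D6 activity, reflects interference by test chemicals.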

[9] = molecular target: Cytochrome P450 2C19 (Homo sapiens) (UniProt P33261); experiment: Cytochrome P450 Family 2 Subfamily C Member 19 (CYP2C19) small molecule antagonists: luciferase reporter qHTS assay (AID 1671197); further: nearly all actives have a fitted effect of over 65% in size; further: potency means the concentration at half of the fitted maximal effect
Cytochrome P450 2C19 (Homo sapiens), sequence (P33261 whole entry, looked up): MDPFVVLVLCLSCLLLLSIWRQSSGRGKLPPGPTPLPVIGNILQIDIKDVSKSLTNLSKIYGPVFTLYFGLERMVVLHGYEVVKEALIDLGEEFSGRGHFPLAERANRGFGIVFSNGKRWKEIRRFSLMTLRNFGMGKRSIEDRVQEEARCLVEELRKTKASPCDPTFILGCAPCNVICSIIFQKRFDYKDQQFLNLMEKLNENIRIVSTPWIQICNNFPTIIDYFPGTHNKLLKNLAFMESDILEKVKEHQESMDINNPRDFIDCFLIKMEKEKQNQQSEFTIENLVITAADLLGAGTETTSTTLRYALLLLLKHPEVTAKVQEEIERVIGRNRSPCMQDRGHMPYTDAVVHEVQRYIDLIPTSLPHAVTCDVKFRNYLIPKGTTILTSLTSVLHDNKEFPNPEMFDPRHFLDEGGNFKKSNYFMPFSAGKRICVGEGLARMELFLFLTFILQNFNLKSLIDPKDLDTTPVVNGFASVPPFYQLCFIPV
In short: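 First, compounds are pinned into enzyme-substrate mix and held 10 min at room temperature. Second, NADPH regeneration solution is added and plates incubate 1 h at 37C. Third, detection reagent is added and luminescence read after 20 min.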

[10] = molecular target: Voltage-gated inwardly rectifying potassium channel KCNH2 (Homo sapiens) (UniProt Q12809); experiment: Human Ether-a-go-go-Related Gene (hERG) channel small molecule antagonists: fluorescence cell-based qHTS assay (AID 1671200);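 further: hERG-expressing U2OS cells given a thallium stimulus after FluxOR II dye loading; series mostly up to about 77 µM; nearly all actives have a fitted effect of over 50% in size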
Voltage-gated inwardly rectifying potassium channel KCNH2 (Homo sapiens), sequence (Q12809 whole entry, looked up): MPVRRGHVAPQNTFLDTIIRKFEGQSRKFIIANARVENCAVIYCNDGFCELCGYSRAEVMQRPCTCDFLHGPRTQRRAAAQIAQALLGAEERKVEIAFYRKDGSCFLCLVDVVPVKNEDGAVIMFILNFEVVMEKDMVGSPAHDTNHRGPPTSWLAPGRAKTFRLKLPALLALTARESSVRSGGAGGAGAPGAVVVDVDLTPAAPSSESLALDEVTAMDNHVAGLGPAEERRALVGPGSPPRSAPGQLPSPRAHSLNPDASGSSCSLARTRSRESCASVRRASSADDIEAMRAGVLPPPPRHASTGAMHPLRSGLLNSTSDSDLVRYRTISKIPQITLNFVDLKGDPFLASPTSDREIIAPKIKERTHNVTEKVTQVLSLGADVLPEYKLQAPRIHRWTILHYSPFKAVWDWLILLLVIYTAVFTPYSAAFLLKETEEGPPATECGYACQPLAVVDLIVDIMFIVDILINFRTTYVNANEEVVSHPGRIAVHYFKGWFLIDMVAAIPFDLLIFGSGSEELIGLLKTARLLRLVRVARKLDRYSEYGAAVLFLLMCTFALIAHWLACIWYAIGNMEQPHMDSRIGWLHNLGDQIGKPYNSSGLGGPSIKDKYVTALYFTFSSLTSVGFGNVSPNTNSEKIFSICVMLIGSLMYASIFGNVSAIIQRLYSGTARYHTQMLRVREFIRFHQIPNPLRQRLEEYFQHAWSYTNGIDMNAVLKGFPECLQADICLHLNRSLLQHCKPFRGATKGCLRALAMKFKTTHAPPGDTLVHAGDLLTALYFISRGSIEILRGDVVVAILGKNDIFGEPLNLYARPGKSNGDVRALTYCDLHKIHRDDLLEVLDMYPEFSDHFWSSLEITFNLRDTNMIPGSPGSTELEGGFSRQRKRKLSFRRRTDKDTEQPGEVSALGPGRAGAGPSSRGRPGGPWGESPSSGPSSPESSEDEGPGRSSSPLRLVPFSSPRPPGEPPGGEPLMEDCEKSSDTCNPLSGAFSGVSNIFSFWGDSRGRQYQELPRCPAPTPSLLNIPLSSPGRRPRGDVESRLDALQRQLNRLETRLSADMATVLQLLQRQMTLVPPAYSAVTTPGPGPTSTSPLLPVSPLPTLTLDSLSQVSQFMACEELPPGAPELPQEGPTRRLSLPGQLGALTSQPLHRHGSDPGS
In short: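 First, 1000 cells per well are seeded and cultured overnight at 37 C. Next, FluxOR II dye is loaded for 1 h at room temperature, protected from light. After 10 more minutes, stimulus is added and fluorescence is read.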

[11] = molecular target: Cytochrome P450 1A2 (Homo sapiens) (UniProt P05177); experiment: Cytochrome P450 Family 1 Subfamily A Member 2 (CYP1A2) small molecule antagonists: luciferase reporter qHTS assay (AID 1671199); further: nearly all actives have a fitted effect of over 50% in size; further: potency means the concentration at half of the fitted maximal effect
Cytochrome P450 1A2 (Homo sapiens), sequence (P05177 whole entry, looked up): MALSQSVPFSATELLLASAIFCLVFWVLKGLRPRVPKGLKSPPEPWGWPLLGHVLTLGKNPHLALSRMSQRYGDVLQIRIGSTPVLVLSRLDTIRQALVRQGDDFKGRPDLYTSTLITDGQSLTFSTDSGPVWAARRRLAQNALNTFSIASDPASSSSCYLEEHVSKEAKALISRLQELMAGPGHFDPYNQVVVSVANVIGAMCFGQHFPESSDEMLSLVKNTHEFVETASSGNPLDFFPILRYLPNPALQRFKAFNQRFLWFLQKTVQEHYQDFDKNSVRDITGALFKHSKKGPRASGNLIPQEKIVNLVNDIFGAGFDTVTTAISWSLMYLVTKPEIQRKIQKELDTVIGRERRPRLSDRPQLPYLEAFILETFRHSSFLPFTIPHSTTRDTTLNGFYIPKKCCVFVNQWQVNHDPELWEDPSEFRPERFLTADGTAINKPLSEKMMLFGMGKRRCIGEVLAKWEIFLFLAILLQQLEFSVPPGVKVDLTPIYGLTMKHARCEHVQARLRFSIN
In short: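 Inhibition of CYP1A2 conversion of proluciferin to luciferin, detected by luminescence. Reaction run 1 h at room temperature with NADPH regeneration after brief compound preincubation.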

[12] = molecular target: Cytochrome P450 3A4 (Homo sapiens) (UniProt P08684); experiment: Cytochrome P450 Family 3 Subfamily A Member 4 (CYP3A4) small molecule antagonists: luciferase reporter qHTS assay (AID 1671201)
Cytochrome P450 3A4 (Homo sapiens), sequence (P08684 whole entry, looked up): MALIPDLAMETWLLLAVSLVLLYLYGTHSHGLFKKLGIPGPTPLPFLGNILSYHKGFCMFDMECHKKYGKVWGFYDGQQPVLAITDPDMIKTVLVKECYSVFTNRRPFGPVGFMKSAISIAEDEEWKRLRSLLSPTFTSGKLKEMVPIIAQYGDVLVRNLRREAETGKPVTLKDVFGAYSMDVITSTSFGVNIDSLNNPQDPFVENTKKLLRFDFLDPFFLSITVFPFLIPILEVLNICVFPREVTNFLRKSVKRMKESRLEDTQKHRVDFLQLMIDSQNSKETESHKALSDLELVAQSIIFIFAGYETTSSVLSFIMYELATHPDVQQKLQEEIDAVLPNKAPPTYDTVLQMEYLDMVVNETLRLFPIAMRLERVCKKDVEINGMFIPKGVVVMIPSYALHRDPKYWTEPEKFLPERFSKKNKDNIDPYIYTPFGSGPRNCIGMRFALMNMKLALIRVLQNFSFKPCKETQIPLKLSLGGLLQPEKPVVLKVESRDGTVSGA
In short: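 Enzyme and proluciferin substrate are mixed with test chemicals for 10 min, then NADPH regeneration system drives turnover for 1 h at room temperature. A detection reagent halts the reaction; luminescence after 20 min gives relative activity.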

[13] = molecular target: Cytochrome P450 2C9 (Homo sapiens) (UniProt P11712); experiment: Cytochrome P450 Family 2 Subfamily C Member 9 (CYP2C9) small molecule antagonists: luciferase reporter qHTS assay (AID 1671198)
Cytochrome P450 2C9 (Homo sapiens), sequence (P11712 whole entry, looked up): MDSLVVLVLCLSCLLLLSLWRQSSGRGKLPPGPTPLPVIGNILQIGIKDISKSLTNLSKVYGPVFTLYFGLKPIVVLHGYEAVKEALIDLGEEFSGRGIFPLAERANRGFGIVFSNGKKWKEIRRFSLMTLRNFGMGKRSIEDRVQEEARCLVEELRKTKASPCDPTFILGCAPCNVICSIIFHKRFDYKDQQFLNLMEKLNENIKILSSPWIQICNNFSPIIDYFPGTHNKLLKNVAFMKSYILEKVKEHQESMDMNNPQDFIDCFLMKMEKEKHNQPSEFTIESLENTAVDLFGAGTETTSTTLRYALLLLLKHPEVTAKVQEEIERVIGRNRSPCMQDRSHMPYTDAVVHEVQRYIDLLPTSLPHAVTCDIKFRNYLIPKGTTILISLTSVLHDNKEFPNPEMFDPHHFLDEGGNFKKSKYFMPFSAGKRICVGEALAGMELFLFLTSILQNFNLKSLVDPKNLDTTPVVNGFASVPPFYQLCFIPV
In short: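 CYP2C9 activity was measured with a P450-Glo proluciferin substrate. Enzyme–substrate mix was held with compound for 10 min at room temperature, then NADPH regeneration solution was added for 1 h at 37C. Luciferin product was read as luminescence.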

[14] = molecular target: Nuclear receptor subfamily 1 group I member 2 (Rattus norvegicus) (UniProt Q9R1A7); experiment: Rat pregnane X receptor (rPXR) activation by small molecules, qHTS assay (AID 1346983); conditions: rPXR luciferase reporter cells, One-Glo luminescence, 24 h; max activation: hits give high values; further: nearly all actives have a fitted effect of over 20% in size
Nuclear receptor subfamily 1 group I member 2 (Rattus norvegicus), sequence (Q9R1A7 whole entry, looked up): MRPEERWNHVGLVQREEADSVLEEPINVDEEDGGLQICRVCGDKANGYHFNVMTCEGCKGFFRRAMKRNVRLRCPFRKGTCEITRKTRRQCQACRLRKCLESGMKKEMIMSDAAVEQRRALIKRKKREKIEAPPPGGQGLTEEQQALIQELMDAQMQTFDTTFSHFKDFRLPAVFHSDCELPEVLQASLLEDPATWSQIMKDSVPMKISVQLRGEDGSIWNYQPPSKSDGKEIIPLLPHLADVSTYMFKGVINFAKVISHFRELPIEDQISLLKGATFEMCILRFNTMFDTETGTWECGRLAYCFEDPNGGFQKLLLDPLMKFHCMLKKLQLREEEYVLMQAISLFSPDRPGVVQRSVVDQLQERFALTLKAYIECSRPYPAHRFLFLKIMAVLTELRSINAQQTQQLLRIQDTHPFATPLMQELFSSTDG
In short: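 Cell-based rPXR luciferase reporter assay, 2,000 cells per well, rested 5hr at 37 C before compound addition in DMSO, then 24 hr at 37 C. One-Glo reagent was added and luminescence read after 30 min at room temperature.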

[15] = molecular target: Nuclear receptor subfamily 1 group I member 2 (Homo sapiens) (UniProt O75469); experiment: CYP3A4 induction through human pregnane X receptor (PXR) by small molecules, qHTS assay (AID 1346984); further: nearly all actives have a fitted effect of over 40% in size
In short: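 Steps: seed DPX-2 cells, 5 hr at 37C; pin-transfer compounds; 24 hr at 37C; add Luciferin-IPA (3uM final), 3 hr at 37C; add One-Glo, 30 min RT; read luminescence.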

[16] = molecular target: Nuclear receptor subfamily 1 group I member 2 (Homo sapiens) (UniProt O75469); experiment: Human pregnane X receptor (PXR) activation by small molecules, qHTS assay (AID 1346985); further: nearly all actives have a fitted effect of over 40% in size
In short: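 DPX-2 cells (HepG2 co-transfected with a PXR response element and a CYP3A4-promoter luciferase construct) were seeded at 2,000 per well, rested 5 hr at 37C, then exposed to DMSO-dissolved compounds for 24 hr. Activation was read as luciferase luminescence.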
On the % scale 0 is the no-effect control and ±100 the full control effect.

CCC(=O)Nc1cccc(N)c1
inactive: outcome [1] | Potency [2] | outcome [3] | Potency [4] | outcome [5] | outcome [6] | Potency [7] | Potency [8] | Potency [9] | Potency [10]

CCCCCCC(=O)OCC
inactive: outcome [1] | Potency [2] | outcome [3] | Potency [4] | outcome [5] | outcome [6] | Potency [7] | Potency [8] | Potency [9] | Potency [11] | Potency [10] | Potency [12]

C=C(C)C(=O)NCCCN(C)C
inactive: outcome [1] | Potency [2] | outcome [3] | Potency [4] | outcome [5] | outcome [6] | Potency [7] | Potency [8] | Potency [9] | Potency [13] | Potency [10] | Potency [12]

C#CC(C)(O)CC(C)C (stereo not drawn)
inactive: outcome [1] | Potency [2] | outcome [3] | Potency [4] | outcome [5] | outcome [6] | Potency [7] | Potency [8] | Potency [9] | Potency [11] | Potency [10] | Potency [12]

O=C(O)c1ccc[n+]([O-])c1
inactive: outcome [1] | Potency [2] | outcome [3] | Potency [4] | outcome [5] | outcome [6] | Potency [7] | max activation [14] -2.52% | Potency [15] | Potency [16] | Potency [8] | Potency [9] | Potency [13] | Potency [11] | Potency [10] | Potency [12]

O=c1[nH]c2ccccc2c(=O)n1CCCl
active: Potency [11] 5.49 µM
inactive: outcome [1] | Potency [2] | outcome [3] | Potency [4] | outcome [5] | outcome [6] | Potency [7] | Potency [8] | Potency [9] | Potency [10] | Potency [12]

CCN(CC)S(=O)(=O)c1ccc(C(=O)O)cc1
inactive: outcome [1] | Potency [2] | outcome [3] | Potency [4] | outcome [5] | outcome [6] | Potency [7] | max activation [14] -1.28% | Potency [15] | Potency [16] | Potency [11] | Potency [10] | Potency [12]
active: Potency [8] 38.9 µM

COc1cc(O)cc(O)c1
inactive: outcome [1] | Potency [2] | outcome [3] | Potency [4] | outcome [5] | outcome [6] | Potency [7] | max activation [14] -1.94% | Potency [15] | Potency [16] | Potency [8] | Potency [10]
active: Potency [9] 30.9 µM

OCC(CO)(CO)COCC(CO)(CO)CO
inactive: outcome [1] | Potency [2] | outcome [3] | Potency [4] | outcome [5] | outcome [6] | Potency [7] | Potency [8] | Potency [9] | Potency [13] | Potency [10] | Potency [12]
